According to the supplement of paper PMC4840960:

tested on: E18 rat cortical neuron-glia co-culture; test: fiber score / MBP score (myelination specific beyond OL differentiation) (ratio); higher = more myelination-specific MBP alignment; conditions: 1 µM; treatment time: 8 days (DIV5-DIV13)
In short: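 Fiber score divided by MBP score is the read-out; fiber score is continuous MBP fiber length per Olig2+ nucleus, and MBP score is thresholded MBP area × intensity per Olig2+ nucleus. Primary E18 rat cortical co-cultures were dissociated with papain and seeded at 20,000 cells/well on poly-d-lysine/laminin 96-well plates. Library compounds at 1 or 5 µM were given in myelination medium from DIV5 to DIV13, after which cells were fixed in 4 % paraformaldehyde, immunostained for MBP and Olig2 with DAPI, and imaged in four 10X fields per well in duplicate wells.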

Row | Compound | fiber score / MBP score
1 | CN(C)CCc1c[nH]c2ccc(C[C@H]3COC(=O)N3)cc12 [Zolmitriptan] | 0.791
2 | O=C(O[C@@H]1C[C@@H]2C[C@H]3C[C@H](C1)N2CC3=O)c1c[nH]c2ccccc12 [Dolasetron] | 0.649
3 | NC(=O)c1ncn([C@@H]2O[C@H](CO)[C@@H](O)[C@H]2O)n1 [Ribavirin] | 1.17
4 | CC1=C(/C=C/C(C)=C/C=C/C(C)=C\C(=O)O)C(C)(C)CCC1 [Isotretinoin] | 0.294
5 | NC[C@H]1CC[C@H](C(=O)Oc2ccc(CCC(=O)O)cc2)CC1 [Cetraxate] | 1.07

same assay, conditions: 5 µM; treatment time: 8 days (DIV5-DIV13)

Row | Compound | fiber score / MBP score
6 | S=c1[nH]cnc2nc[nH]c12 [Mercaptopurine] | 0.41
7 | CC(C)(C(=O)O)c1ccc(C(O)CCCN2CCC(C(O)(c3ccccc3)c3ccccc3)CC2)cc1 (stereo not drawn) [Fexofenadine] | 0.82
8 | CC1=C(C(=O)O)N2C(=O)[C@@H](NC(=O)[C@H](N)c3ccccc3)[C@H]2SC1 [Cephalexin] | 0.986
9 | OCCN(CCO)c1nc(N2CCCCC2)c2nc(N(CCO)CCO)nc(N3CCCCC3)c2n1 [Dipyridamole] | 0.523
10 | CCC[C@@H]1C[C@@H](C(=O)N[C@@H]([C@H]2O[C@H](SC)[C@H](O)[C@@H](O)[C@H]2O)[C@@H](C)O)N(C)C1 [Lincomycin] | 0.914
11 | CCOC(=O)[C@H](CCc1ccccc1)N[C@H]1CCc2ccccc2N(CC(=O)O)C1=O [Benazepril] | 0.971
12 | Cn1c(NCCN(CCO)CCCc2ccc([N+](=O)[O-])cc2)cc(=O)n(C)c1=O [Nifekalant] | 0.616
13 | COC(=O)C1=C(C)NC(C)=C(C(=O)OC(C)C)C1c1cccc2nonc12 (stereo not drawn) [Isradipine] | 0.922
14 | C[C@](N)(Cc1ccc(O)c(O)c1)C(=O)O [Methyldopa] | 0.884
15 | CCCNCC(O)COc1ccccc1C(=O)CCc1ccccc1 (stereo not drawn) [Propafenone] | 0.376
16 | CC(Oc1c(Cl)cccc1Cl)C1=NCCN1 (stereo not drawn) [lofexidine] | 1.1
17 | C[C@@H]1O[C@@H](OC[C@H]2O[C@@H](Oc3c(-c4ccc(O)c(O)c4)oc4cc(O)cc(O)c4c3=O)[C@H](O)[C@@H](O)[C@@H]2O)[C@H](O)[C@H](O)[C@H]1O [Rutin] | 0.905
18 | Cc1[nH]c(=O)c(C#N)cc1-c1ccncc1 [Milrinone] | 0.504
19 | Cc1nc2ccccn2c(=O)c1CCN1CCC(C(=O)c2ccc(F)cc2)CC1 [Pirenperone] | 0.646
20 | C[C@H]1[C@H](OC(=O)CCC(=O)O)O[C@@H]2O[C@@]3(C)CC[C@H]4[C@H](C)CC[C@@H]1[C@@]24OO3 [Artesunate] | 1.2
21 | CCC1=C[C@@H]2CN(C1)Cc1c([nH]c3ccccc13)[C@@](C(=O)OC)(c1cc3c(cc1OC)N(C)[C@H]1[C@@](O)(C(=O)OC)[C@H](OC(C)=O)[C@]4(CC)C=CCN5CC[C@]31[C@@H]54)C2 [Vinorelbine] | 0.453
22 | Nc1nc(N)c2nc(-c3ccccc3)c(N)nc2n1 [Triamterene] | 1.62
23 | CC(C)(C#N)c1cc(Cn2cncn2)cc(C(C)(C)C#N)c1 [Anastrozole] | 0.734
24 | CC(=O)[C@H]1CC[C@H]2[C@@H]3CCC4=CC(=O)CC[C@]4(C)[C@H]3CC[C@]12C [Progesterone] | 0.552
25 | N=C(N)N [Guanidine] | 0.71
26 | O=C1[C@H]2CCCC[C@H]2C(=O)N1CCCCN1CCN(c2nsc3ccccc23)CC1 [Perospirone] | 0.198
27 | C#C[C@]1(O)CC[C@H]2[C@@H]3CCc4cc(OC)ccc4[C@H]3CC[C@@]21C [Mestranol] | 0.298
28 | C[C@@H](c1ncncc1F)[C@](O)(Cn1cncn1)c1ccc(F)cc1F [Voriconazole] | 0.824
29 | CC1(C)O[C@@H]2[C@@H](CO[C@@]3(COS(N)(=O)=O)OC(C)(C)O[C@@H]23)O1 [Topiramate] | 0.896
30 | CN(C)[C@@H]1C(O)=C(C(N)=O)C(=O)[C@@]2(O)C(O)=C3C(=O)c4c(O)cccc4[C@@](C)(O)[C@H]3[C@H](O)[C@@H]12 [Oxytetracycline] | 0.668
31 | Nc1nnc(-c2cccc(Cl)c2Cl)c(N)n1 [Lamotrigine] | 0.746
32 | Oc1ccc(C2CNCCc3c2cc(O)c(O)c3Cl)cc1 (stereo not drawn) [Fenoldopam] | 0.611
33 | CCCC1O[C@@H]2C[C@H]3[C@@H]4CCC5=CC(=O)C=C[C@]5(C)[C@H]4[C@@H](O)C[C@]3(C)[C@]2(C(=O)CO)O1 (stereo partly drawn) [Budesonide] | 0.762
